# From PubChem BioAssay
# Active and inactive are the calls of the source. Unless noted, how the calls were made is not given here.
# What was measured:
# [1] = system: Wnt5a (protein binding on small-molecule microarray); experiment: small molecules binding Wnt5a protein – biophysical, small-molecule microarray, 635/667 nm fluorescence, primary screen (AID 1142); conditions: 635 nm fluorescence, higher = more signal;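 further: fluorescence read at 667 nm with signal to noise per printed feature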
# [2] = ATP-based viability of Huh7 replicon cells – cell-based, CellTiter-Glo luminescence, basal, 48 h, cytotoxicity control for HCV replication inhibitor project, primary screen (AID 1143); conditions: higher = more signal, called active from +8 up or from −8 down;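 further: Huh7 hepatoma cells carrying a hepatitis C replication reporter with no stimulus; test concentration not given here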
# [3] = Pseudomonas biofilm growth suppression – PAO1 strain, BacTiter-Glo luminescence, LB-PBS, primary screen (AID 1144); conditions: P. aeruginosa PAO1 biofilm, 12 h, higher = more signal
# [4] = basal CRE-LacZ reporter activity in PC12 – cell-based, unstimulated, primary screen (AID 1145); conditions: no forskolin, luminescence, 4.5 h, higher = more signal, called active from +8 up or from −8 down
# [5] = forskolin-driven CRE-LacZ activity in PC12 – cell-based, CRE-LacZ reporter, forskolin-stimulated, primary screen (AID 1146); conditions: luminescence, 4.5 h, higher = more signal, called active from +8 up or from −8 down;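 further: PC12 cells with 6xCRE LacZ reporter stimulated by forskolin 10 µM; beta-galactosidase reporter signal reflecting CREB driven transcription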
# [6] = molecular target: Streptavidin (Streptomyces avidinii) (UniProt P22629); experiment: compounds binding control protein streptavidin – biophysical, small-molecule microarray, 635/667 nm fluorescence, artefact control for SMM compound annotation, primary screen (AID 1147); conditions: higher = more signal;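 further: signal reflects streptavidin binding to arrayed compounds as a control protein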
# [7] = probe aInhba binding on compound microarray – biochemical, small-molecule microarray, 635/667 nm fluorescence, primary screen (AID 1148); conditions: higher = more signal;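 further: score merges 667nm spot fluorescence with signal-to-noise for antibody binding to printed compounds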
# [8] = molecular target: Torsin-1A (Homo sapiens) (UniProt O14656); experiment: TOR1A wild-type binding on microarray – cell lysate, small-molecule microarray, lysate, 635/667 nm, primary screen (AID 1149); conditions: COS7 hTOR1A-WT lysate, 635 nm fluorescence, higher = more signal
# [9] = molecular target: Torsin-1A (Homo sapiens) (UniProt O14656); experiment: torsin A mutant lysate binding on microarrays – cell lysate, small-molecule microarray, COS7 lysate, 635/667 nm fluorescence, primary screen (AID 1150); conditions: COS7 hTOR1A mutant lysate, 635 nm fluorescence, higher = more signal;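 further: score pools 667 nm emission and signal to noise measuring lysate protein binding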
# [10] = system: Sonic hedgehog protein (Shh); experiment: Sonic hedgehog microarray binding compounds – biochemical, small-molecule microarray, 635/667 nm fluorescence, primary screen (AID 1151); conditions: 635 nm fluorescence, higher = more signal;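 further: Shh protein binding to compounds spotted on small-molecule microarray slides; score combines spot fluorescence intensity with signal-to-noise across triplicate slides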
# [11] = optical density shifts of acrAB sulA E. coli – strain DRC41, OD650, 48 h, E. coli filamentation inducer project, primary screen (AID 1152); conditions: higher = more signal, called active from +8 up or from −8 down;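 further: E. coli MC1000 strain DRC41 lacking acrAB efflux pump and sulA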
# [12] = probe aLefty1 binding on compound microarray – biochemical, small-molecule microarray, 635/667 nm fluorescence, primary screen (AID 1153); conditions: higher = more signal;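 further: score merges spot fluorescence with signal-to-noise ratio from the scanned slide images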
# [13] = plasmodial surface anion channel blockers, osmotic lysis – cell-based, P. falciparum Indochina, OD700, 1 h, primary screen (AID 1154); conditions: P. falciparum Indochina infected RBC osmotic lysis, higher = more signal, called active from +8 up or from −8 down
# [14] = plasmodial surface anion channel blockers, osmotic lysis – cell-based, P. falciparum Indochina, OD700, 2 h, primary screen (AID 1155);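 further: lysis reports solute entry through the parasite surface anion channel PSAC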; conditions: P. falciparum Indochina infected erythrocytes, higher = more signal, called active from +8 up or from −8 down
# [15] = changes in parasitized red cell lysis, either direction – P. falciparum Indochina, OD700, 3 h, PSAC antagonist project, primary screen (AID 1156); conditions: P. falciparum-infected erythrocytes, osmotic lysis, higher = more signal, called active from +8 up or from −8 down
# [16] = plasmodial surface anion channel blockers, osmotic lysis – cell-based, P. falciparum Indochina, OD700, 18 h, primary screen (AID 1157); conditions: P. falciparum Indochina infected erythrocytes, osmotic lysis OD700, 18 h; higher = more signal, called active from +8 up or from −8 down
# [17] = S6 kinase pathway phospho-S6 level changes – cell-based, A549, cytoblot, luminescence, serum-stimulated, primary screen (AID 1158); conditions: 5 h, higher = more signal;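 further: serum-stimulated A549 lung adenocarcinoma cells; signal is phosphorylated S6 detected by cytoblot immunostaining with HRP secondary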
# [18] = molecular target: NADPH oxidase 2 (Homo sapiens) (UniProt P04839); experiment: compounds shifting NOX2 Amplex Red fluorescence – cell-based, HEK293-NOX2, PMA-stimulated, NOX inhibitor project, primary screen (AID 1159); conditions: 45 min, higher = more signal, called active from +8 up or from −8 down; further: test concentration not given here
# [19] = molecular target: NADPH oxidase 4 (Homo sapiens) (UniProt Q9NPH5); experiment: compounds shifting NOX4 Amplex Red fluorescence – cell-based, HEK293-NOX4, tetracycline-induced, NOX inhibitor project, primary screen (AID 1160); conditions: HEK293-NOX4, Amplex Red H2O2 fluorescence, 45 min; higher = more signal, called active from +8 up or from −8 down
# [20] = molecular target: NADPH oxidase 5 (Homo sapiens) (UniProt Q96PH1); experiment: compounds shifting NOX5 Amplex Red fluorescence – cell-based, HEK293-NOX5, NOX inhibitor project, primary screen (AID 1161); conditions: HEK293-NOX5, ionomycin, 45 min, higher = more signal
# Sequence of NADPH oxidase 5 (Homo sapiens) (Q96PH1 whole entry, looked up): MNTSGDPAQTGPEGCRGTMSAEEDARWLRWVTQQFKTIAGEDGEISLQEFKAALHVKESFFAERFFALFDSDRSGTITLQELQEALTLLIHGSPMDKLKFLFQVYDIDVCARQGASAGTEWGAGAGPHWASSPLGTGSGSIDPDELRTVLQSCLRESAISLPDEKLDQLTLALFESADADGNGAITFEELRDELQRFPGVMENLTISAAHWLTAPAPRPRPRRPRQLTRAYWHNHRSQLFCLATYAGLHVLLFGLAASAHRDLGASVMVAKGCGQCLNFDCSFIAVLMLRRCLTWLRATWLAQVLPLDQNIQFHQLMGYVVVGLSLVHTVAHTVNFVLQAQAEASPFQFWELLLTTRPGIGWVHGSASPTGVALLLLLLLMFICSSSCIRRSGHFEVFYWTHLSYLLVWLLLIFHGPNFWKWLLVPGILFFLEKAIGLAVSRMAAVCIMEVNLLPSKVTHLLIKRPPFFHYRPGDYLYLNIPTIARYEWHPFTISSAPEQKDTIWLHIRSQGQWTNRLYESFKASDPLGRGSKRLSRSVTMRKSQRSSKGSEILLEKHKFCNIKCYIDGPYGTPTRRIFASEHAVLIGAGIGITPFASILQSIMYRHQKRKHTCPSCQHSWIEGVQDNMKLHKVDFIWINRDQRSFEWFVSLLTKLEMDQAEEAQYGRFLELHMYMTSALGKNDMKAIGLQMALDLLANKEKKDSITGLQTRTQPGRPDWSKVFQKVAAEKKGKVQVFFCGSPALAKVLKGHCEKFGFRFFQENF
# Sequence of NADPH oxidase 4 (Homo sapiens) (Q9NPH5 whole entry, looked up): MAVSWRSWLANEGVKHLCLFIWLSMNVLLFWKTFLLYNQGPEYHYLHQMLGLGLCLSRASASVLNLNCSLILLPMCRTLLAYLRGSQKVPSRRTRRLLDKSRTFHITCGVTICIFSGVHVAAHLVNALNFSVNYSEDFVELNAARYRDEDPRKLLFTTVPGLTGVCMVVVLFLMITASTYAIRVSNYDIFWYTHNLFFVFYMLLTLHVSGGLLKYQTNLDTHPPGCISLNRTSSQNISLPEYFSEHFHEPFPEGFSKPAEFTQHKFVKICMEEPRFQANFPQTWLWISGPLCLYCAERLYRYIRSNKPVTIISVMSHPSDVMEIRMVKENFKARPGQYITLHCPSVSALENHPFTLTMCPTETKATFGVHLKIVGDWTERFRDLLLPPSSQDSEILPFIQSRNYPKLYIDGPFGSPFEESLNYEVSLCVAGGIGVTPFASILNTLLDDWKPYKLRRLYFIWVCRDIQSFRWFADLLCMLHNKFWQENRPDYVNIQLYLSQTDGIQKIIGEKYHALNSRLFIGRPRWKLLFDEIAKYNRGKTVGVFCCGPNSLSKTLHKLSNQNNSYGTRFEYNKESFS
# Sequence of Streptavidin (Streptomyces avidinii) (P22629 whole entry, looked up): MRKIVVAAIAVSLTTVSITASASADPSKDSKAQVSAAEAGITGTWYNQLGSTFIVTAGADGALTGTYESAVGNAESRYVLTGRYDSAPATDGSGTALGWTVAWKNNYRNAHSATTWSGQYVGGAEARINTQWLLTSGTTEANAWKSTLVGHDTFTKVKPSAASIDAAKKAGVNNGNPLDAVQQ
# Sequence of Torsin-1A (Homo sapiens) (O14656 whole entry, looked up): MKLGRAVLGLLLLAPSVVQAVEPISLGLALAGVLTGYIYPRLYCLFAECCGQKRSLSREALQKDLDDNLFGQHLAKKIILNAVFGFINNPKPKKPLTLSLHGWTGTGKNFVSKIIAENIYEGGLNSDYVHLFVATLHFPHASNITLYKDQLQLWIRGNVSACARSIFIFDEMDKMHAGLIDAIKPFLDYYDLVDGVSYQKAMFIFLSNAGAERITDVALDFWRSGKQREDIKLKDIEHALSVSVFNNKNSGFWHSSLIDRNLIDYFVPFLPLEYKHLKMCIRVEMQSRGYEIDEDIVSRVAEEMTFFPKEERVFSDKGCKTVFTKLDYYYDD
# Sequence of NADPH oxidase 2 (Homo sapiens) (P04839 whole entry, looked up): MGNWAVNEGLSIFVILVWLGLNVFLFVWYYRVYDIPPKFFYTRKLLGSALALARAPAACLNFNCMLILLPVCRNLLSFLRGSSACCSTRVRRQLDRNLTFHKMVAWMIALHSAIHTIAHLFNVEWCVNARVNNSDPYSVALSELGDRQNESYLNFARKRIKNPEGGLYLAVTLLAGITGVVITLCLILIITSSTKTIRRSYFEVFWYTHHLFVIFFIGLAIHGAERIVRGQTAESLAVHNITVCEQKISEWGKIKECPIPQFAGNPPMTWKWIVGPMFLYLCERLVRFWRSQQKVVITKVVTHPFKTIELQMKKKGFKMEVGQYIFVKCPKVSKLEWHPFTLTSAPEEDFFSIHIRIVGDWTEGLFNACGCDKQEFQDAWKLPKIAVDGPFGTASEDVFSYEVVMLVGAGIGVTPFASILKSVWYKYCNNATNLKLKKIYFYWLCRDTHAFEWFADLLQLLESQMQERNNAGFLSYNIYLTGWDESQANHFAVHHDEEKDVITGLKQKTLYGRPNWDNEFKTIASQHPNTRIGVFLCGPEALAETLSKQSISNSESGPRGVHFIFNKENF
SMILES,composite z-score [1],z-score [2],z-score [3],z-score [4],z-score [5],composite z-score [6],composite z-score [7],composite z-score [8],composite z-score [9],composite z-score [10],z-score [11],composite z-score [12],z-score [13],z-score [14],z-score [15],z-score [16],z-score [17],z-score [18],z-score [19],z-score [20]
C=CC[C@]1(C(=O)NCc2ccccc2)N=C(c2ccc(OCCCO)cc2)O[C@H]1c1ccccc1CN=[N+]=[N-],0.625,-3.52 (inactive),-0.728 (inactive),0.857 (inactive),-0.116 (inactive),0.866,0.682,-0.221,0.631,-0.251,-1.21 (inactive),0.0556,19.7 (active),2.93 (inactive),3.16 (inactive),0.986 (inactive),-0.387,-0.302 (inactive),0.617 (inactive),-0.656
CCOC(=O)C1=CCC(c2ccc(F)cc2)N(S(=O)(=O)c2ccc(C)cc2)C1 (stereo not given),0.0848,-2.8 (inactive),0.046 (inactive),0.481 (inactive),-0.323 (inactive),0.407,-0.0963,0.827,0.203,-0.282,-1 (inactive),-0.147,1.44 (inactive),0.952 (inactive),-0.421 (inactive),0.363 (inactive),-0.566,0.396 (inactive),-0.0222 (inactive),0.315
CC(C)(C)OC(=O)CC[C@]1(C(N)=O)N=C(c2ccc(OCCCO)cc2)O[C@H]1c1ccccc1,0.836,-0.408 (inactive),0.304 (inactive),-0.585 (inactive),-0.121 (inactive),0.679,0.4,-0.037,0.941,-0.332,-0.179 (inactive),0.762,6.16 (inactive),-0.927 (inactive),-0.524 (inactive),-0.367 (inactive),0.0312,0.266 (inactive),-1.12 (inactive),0.814
COc1ccccc1CN1C(=O)c2ccccc2[C@@]2(Cc3ccccc3N(CCCN(C)C)C2=O)[C@@H]1c1ccc(CO)cc1,-0.0961,-4.71 (inactive),-0.516 (inactive),-0.0243 (inactive),-0.926 (inactive),0.224,-0.19,-0.0118,0.0265,0.243,2 (inactive),-0.152,0.599 (inactive),-0.678 (inactive),-0.795 (inactive),-1.1 (inactive),2.55,-0.841 (inactive),-1.61 (inactive),1.51
O=C1[C@H]2C=C(I)[C@H](C[C@@H]2OCCCCO)[C@@]12CO2,-0.163,0.634 (inactive),-0.0455 (inactive),-0.235 (inactive),1.6 (inactive),-0.162,-0.025,0.953,0.625,0.745,-0.989 (inactive),0.0437,1.01 (inactive),-0.171 (inactive),0.282 (inactive),-0.039 (inactive),0.764,-0.0538 (inactive),0.491 (inactive),-0.584
O=C(NCc1ccccc1)[C@@H]1c2ccccc2C(=O)N(C2Cc3ccccc3C2)[C@H]1c1ccc(CO)cc1,0.303,-0.746 (inactive),0.317 (inactive),0.764 (inactive),0.134 (inactive),0.49,0.196,-0.0754,0.165,1.31,-1.25 (inactive),0.315,3.46 (inactive),-0.627 (inactive),-0.0549 (inactive),0.353 (inactive),-0.543,-0.0422 (inactive),-1.3 (inactive),-1.41
O=C1O[C@H](c2ccccc2)[C@H](c2ccccc2)N2[C@H]1[C@@H](C(=O)NC[C@H](O)c1ccccc1)[C@]1(C(=O)Nc3ccccc31)[C@H]2c1ccc(O)cc1,0.378,-1.1 (inactive),-1.25 (inactive),-1.29 (inactive),-0.423 (inactive),0.287,-0.128,0.643,0.506,1.5,0.281 (inactive),0.0191,2.49 (inactive),1.29 (inactive),-0.214 (inactive),1.29 (inactive),-0.482,-0.0983 (inactive),-0.705 (inactive),0.152
CN1C(=O)C2C=CC(C(O)C=Cc3ccc([N+](=O)[O-])cc3)N(Nc3ccccc3)C2C1=O (stereo not given),0.286,-0.143 (inactive),-0.585 (inactive),0.426 (inactive),0.528 (inactive),1.16,0.0497,0.0394,-0.0071,0.428,-1.84 (inactive),-0.139,6.52 (inactive),1.48 (inactive),0.86 (inactive),1.32 (inactive),-1.05,-1.57 (inactive),-3.82 (inactive),-2.44
